A selection: hits, their analogues and other compounds. The true share with any hit is near 3.5%.
TEAD-YAP inh = TEAD-YAP interaction inhibition. HEK-TIYL cells, TEAD-Gal4/YAP UAS-luciferase luminescence. inhibition, % at 9.12 µM. 1.4% of 640,000 active; in the data active = inhibition above about 32%;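 also: 0% = median of test compound wells and 100% = reference inhibitor wells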
MITF inh = human MITF inhibition, primary screen; inhibition, % at 2.6 µM; AlphaScreen MITF homodimerization, bead proximity signal; 0.91% of 650,000 active; in the data active = inhibition above about 50%;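 also: 0% = vehicle wells with protein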
Target sequence (O75030 whole entry, looked up): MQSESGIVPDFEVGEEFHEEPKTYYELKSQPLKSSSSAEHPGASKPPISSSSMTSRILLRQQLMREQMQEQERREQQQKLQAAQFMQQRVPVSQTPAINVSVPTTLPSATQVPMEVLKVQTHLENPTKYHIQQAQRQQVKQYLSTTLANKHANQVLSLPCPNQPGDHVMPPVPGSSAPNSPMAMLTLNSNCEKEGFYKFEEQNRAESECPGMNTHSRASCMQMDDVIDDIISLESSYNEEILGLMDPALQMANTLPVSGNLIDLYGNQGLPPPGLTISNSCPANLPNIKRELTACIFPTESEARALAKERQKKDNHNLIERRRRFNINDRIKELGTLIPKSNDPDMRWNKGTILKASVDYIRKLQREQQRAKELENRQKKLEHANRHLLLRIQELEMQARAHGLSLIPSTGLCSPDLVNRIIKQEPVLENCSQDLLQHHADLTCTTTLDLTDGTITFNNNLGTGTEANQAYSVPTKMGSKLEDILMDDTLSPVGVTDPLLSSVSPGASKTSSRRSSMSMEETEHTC
GPR151 ag = activators of human GPR151; Q8TDV0; PathHunter beta-arrestin GPR151 cells, luminescence; activation, % at 11.2 µM; 1% of 650,000 active; in the data active = activation above about 4.9%;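 also: 0% = median of compound wells and 100% = cells with positive control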
FBW7 act = activators of human E3 ligase FBW7; 0.13% of 650,000 active; AlphaScreen FBW7–phospho-cyclin E peptide binding, activator screen; normalized activity (activation), % at 26.1 µM; in the data active = normalized activity above about 1.9%;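 also: purified mutant Fbw7 with reduced substrate affinity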
MITF inh conf = confirmation of human MITF inhibitors; inhibition, % at 2.6 µM; 16% of 4,700 active; shares compounds with MITF inh; AlphaScreen MITF homodimerization, biotin/His-MITF beads; AID 1259372;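 active = inhibition above a cutoff derived from the DMSO control wells, cut at about 28% in these data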;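 also: 0% = MITF dimer wells with DMSO only; inhibitors lower the bead chemiluminescence by keeping MITF from dimerizing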
AlphaScreen DR = AlphaScreen optical interference, dose response counter-screen; shares compounds with MITF inh; AlphaScreen optical interference counterscreen, cell-free; IC50, µM; 6% of 480 active; AID 1259373; call rule not given here
AlphaScreen intf2 = optically interferes with AlphaScreen signal; LysRS AlphaScreen counterscreen, signal interference, triplicate; shares compounds with MITF inh; inhibition, % at 2.6 µM; 7.6% of 4,700 active;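 active = inhibition above a cutoff derived from the DMSO control wells, cut at about 30% in these data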
An asterisk follows results filed as active; · = no result given; ! = a repeat was not active.

SMILES | TEAD-YAP inh | MITF inh | GPR151 ag | FBW7 act | MITF inh conf | AlphaScreen intf2 | others
c1ccc(Nc2nc(Nc3ccc(N4CCOCC4)cc3)c3[nH]cnc3n2)nc1 | 10 | 5 | -1 | 0 | · | ·
COc1ccc(-c2noc(-c3ccccc3C(=O)Nc3ccc(NC(C)=O)cc3)n2)cc1 | 2 | 8 | 2 | 1 | · | ·
COc1cc(-c2nc3sc4c(c3c(=O)[nH]2)CCCC4)ccc1OC(=O)c1ccc(F)cc1 | 3 | 75* | 0 | 0 | -2 | -5
O=C1CCC(CCNCc2ccc(F)cc2)N1CC1(c2ccccc2)CCOCC1 (stereo unspecified) | 0 | 51* | -1 | 0 | -3 | 2
Cc1nn(C2CCS(=O)(=O)C2)c(Cl)c1CNCCCOC(C)C (stereo unspecified) | 1 | 51* | -2 | 0 | 6 | 10
OC1/C(=C/c2ccc3c(c2)OCO3)Oc2ccccc21 (stereo unspecified) | -2 | 53* | 1 | 0 | -5 | -4
O=c1c(O)c(-c2ccc(O)cc2O)oc2cc(O)cc(O)c12 | 0 | 67*! | 0 | 0 | 43* | -7 | AlphaScreen DR=>6.5
c1ccc2c(CN3CCN(C4C5CC6CC(C5)CC4C6)CC3)c[nH]c2c1 (stereo unspecified) | 2 | 65* | 0 | 0 | -6 | 2
CC(NC(=O)CCc1nnc(CCC2CCCCC2)o1)c1ccncn1 (stereo unspecified) | -7 | 74* | 0 | 0 | -1 | 9
COc1ccc(CN2CCN(C3CCCCC3)CC2)c(OC)c1OC | 8 | 76* | 1 | 0 | -4 | 2
CN(CCO)C(=O)CCC1(Cc2cccc3ccccc23)CCC(=O)N1 (stereo unspecified) | 1 | 2 | 0 | 0 | · | ·
Nc1cc(=O)[nH]c(SCC(=O)N2CCN(C(=O)c3ccco3)CC2)n1 | 9 | 15 | -1 | 1 | · | ·
Cc1nc2nc(C(=O)O)[nH]n2c(=O)c1Cc1ccccc1 | 14 | 8 | -1 | 0 | · | ·
CCN(CC)c1nc(Nc2ccccc2)nc(Nc2nc3ccccc3n2C)n1 | -3 | 4 | -1 | 1 | · | ·
O=C(c1cccnc1)N1CCN(Cc2ccc([N+](=O)[O-])cc2)CC1 | 1 | -14 | 0 | 0 | · | ·
COC(=O)C(C)CN1CCc2ccccc2C1 (stereo unspecified) | -1 | 47 | -1 | 1 | · | ·
C=CCNCCOCCOc1cc(C)cc(C(C)C)c1 | 0 | 64* | 2 | 0 | 11 | 19
O=[N+]([O-])c1ccc(O)cc1CN1CCN(C/C=C/c2ccccc2)CC1 | 5 | 1 | 1 | 0 | · | ·
Cn1c(=O)cc(N2CCCC2)n(Cc2cccc(C(F)(F)F)c2)c1=O | 6 | 68* | 1 | 0 | 12 | 18
COc1cccc(C(=O)N2CCN(Cc3ccccc3C(F)(F)F)CC2)c1 | -9 | 71* | 1 | 0 | 12 | 11
COC(=O)COc1cccc(/C=C2\Oc3cc(OC)ccc3C2=O)c1 | 4 | -3 | 4 | 0 | · | ·
CCNC(=O)N1CCC(Cn2c(COc3ccccc3)nc3ccccc32)CC1 | -8 | 3 | 0 | 0 | · | ·
COCCCNC(=O)c1ccc(OC(C)=O)cc1 | 4 | -3 | 0 | 0 | · | ·
C=CCc1ccc(OCCCCCN2CCOCC2)c(OC)c1 | -7 | 59* | 3 | 0 | 0 | -1
c1ccc2c(c1)OCC(c1nc3c(-c4ccncc4)cncc3[nH]1)O2 (stereo unspecified) | -4 | 61* | 0 | 0 | 39* | 10 | AlphaScreen DR=>6.5
SMILES | TEAD-YAP inh | MITF inh | GPR151 ag | FBW7 act | MITF inh conf | AlphaScreen intf2 | others
c1ccc(-c2ccc(-c3ccccn3)nn2)nc1 | 44* | 86* | -9 | 0 | 99* | 101*
Cc1cc(Cl)c(OCCN2CCN(C)CC2)c(Br)c1 | -6 | 55* | 2 | 0 | 1 | 6
c1coc(CN2CCN(Cc3cccc4ccccc34)CC2)c1 | -17 | 76* | -2 | 0 | 15 | 16
Cc1ccc2nc(Cl)c3cc(C(=O)N4CCN(C)CC4)sc3c2c1 | -4 | 8 | 0 | 0 | · | ·
O=C1C(c2ccc(F)cc2)N(C2CCCC2)C(=O)CN1C1CCCCC1 (stereo unspecified) | -6 | -5 | 0 | 0 | · | ·
Cc1ccc2nc(-c3cc(Cl)c(N)c(Cl)c3)sc2c1 | -47 | 3 | -1 | 0 | · | ·
CC(C)c1ccc(OCCOCCN2CCN(C)CC2)cc1 | -3 | 59* | -2 | 0 | 11 | 31*
NC(=O)C1CCN(CC(=O)NCCc2ccccc2)CC1 | 3 | 57* | 5 | 0 | -4 | -4
Cc1cc(=O)n(C)c(=O)n1CCCCCCN1CCOCC1 | 2 | 55* | 0 | 0 | 1 | 4
O=C(Nc1ccc(Cl)c([N+](=O)[O-])c1)c1ccc(NCCO)c([N+](=O)[O-])c1 | 7 | 7 | 0 | 0 | · | ·
O=C(CN1CCN(Cc2ccccc2)CC1)N1CCCc2ccccc21 | 19 | 72* | -2 | 0 | -3 | 2
Cc1ccc(C(=O)C(=O)c2ccc(C)c([N+](=O)[O-])c2)cc1[N+](=O)[O-] | -12 | -4 | 0 | 0 | · | ·
CN(C)C1=C(Nc2ccc(Cl)c(Cl)c2)C(=O)c2ccccc2C1=O | -3 | 12 | -1 | 0 | · | ·
Nc1nnc(SCc2ccc(Br)cc2)s1 | -4 | 14 | -1 | 0 | · | ·
CCC(=O)N1c2ccccc2NC2=C(C(=O)CC(C)(C)C2)C1c1ccc(N(C)C)cc1 (stereo unspecified) | 16 | 2 | 0 | 0 | · | ·
Cc1[nH]c(=O)[nH]c1C(=O)CCCCC(=O)OCC(=O)Nc1ccccc1[N+](=O)[O-] | 9 | 113* | 0 | -1 | 115* | 93*
CN(C)C(=O)CSc1nnc(-c2ccc3c(c2)OCO3)o1 | -36 | 2 | -5 | 0 | · | ·
COc1ccccc1C(=O)Nc1ccc(-c2nnn(CC(N)=O)n2)cc1 | 2 | 7 | 2 | 0 | · | ·
CCc1ccc(CN2CCN(C3CCCC(C)C3)CC2)cc1 (stereo unspecified) | -3 | 64* | -2 | 0 | 0 | -1
COc1ccc(CN2CCN(C/C=C/c3ccccc3)CC2)cc1O | 1 | 62* | -1 | 0 | 1 | 8
Clc1ccc(OCCN2CCNCC2)c(Br)c1 | 13 | 65* | 2 | 0 | -13 | -2
COC(=O)c1ccc2c(c1)N(Cc1ccc(F)cc1)C(=O)CS2 | 10 | -6 | 0 | 0 | · | ·
CC(/C=N\NC(=O)Cc1n[nH]c(=O)[nH]c1=O)c1ccccc1 (stereo unspecified) | 9 | 7 | 1 | 0 | · | ·
